The nature of experiment [1]: Viability qHTS for spleen associated tyrosine kinase inhibitor (SYKi) naive MV4-11 cells (AID 1963823). Further: nearly all actives have a fitted effect of over 40% in size. Summed up:
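Luminescence from CellTiter-Glo, developed 10 min at room temperature, gave viability of MV4-11 cells never exposed to SYK inhibitor. Cells (500/well) had been incubated with compounds for 72 hr under standard culture conditions.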

The nature of experiment [2]: Viability qHTS for spleen associated tyrosine kinase inhibitor (SYKi) drug resistant MV4-11 cells (AID 1963824). Further: nearly all actives have a fitted effect of over 35% in size. Summed up: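 SYK inhibitor-resistant MV4-11 AML cells, 500 per well, added to predispensed compounds and incubated 72 hr at 37 C, 5% CO2. Viability measured by CellTiter-Glo luminescence after 10 min at room temperature.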

This is an account of results in PubChem BioAssay (NCATS).

Inconclusive results are not listed. Calls of active or inactive are those of the source. The call rests on the fitted dose curve; in most records, active means well fitted cell-killing curve with a large enough effect; inconclusive means small, poorly fitted or top-dose-only effect, or effect the other way; inactive means no such curve, though single readings can be large or run the other way.
Potency means the concentration at half of the fitted maximal effect.

`C[C@H](/C=C/[C@@]1(O)[C@H](C)CC(=O)CC1(C)C)O[C@@H]1O[C@H](CO[C@@H]2OC[C@@H](O)[C@H](O)[C@H]2O)[C@@H](O)[C@H](O)[C@H]1O`: the Potency result in experiment [1] and in experiment [2] was “inactive” each time.
`CC(C)C(=O)OC[C@H]1O[C@@H](n2ccc(N)nc2=O)[C@](C)(F)[C@@H]1OC(=O)C(C)C`: the Potency result in experiment [1] and in experiment [2] was “inactive” in each case.
As for `CN(C)CC/C=C1\c2ccccc2COc2ccccc21`, the Potency result in experiment [1] and in experiment [2] was “inactive” each time.
With `COc1ccc(C[C@H](N)C(=O)N[C@@H]2[C@H](O)[C@H](n3cnc4c(N(C)C)ncnc43)O[C@@H]2CO)cc1`, the Potency in experiment [1] and in experiment [2] was 184 nM (active) each time.
Consider `O=C(/C=C/c1ccc(O)cc1)O[C@@H]1C[C@@](O)(C(=O)O)C[C@@H](O)[C@@H]1O`, for which the Potency entry in experiment [1] and in experiment [2] was “inactive” each time.
As to `COc1ccc(OC2OC(CO[C@@H]3O[C@@H](C)[C@H](O)[C@@H](O)[C@H]3O)C(O)C(O)C2O)cc1OC` (stereo partly specified), the Potency entry in experiment [1] and in experiment [2] was “inactive” in each case.
For `C[C@]1(O)CC[C@@H]2C(C(=O)O)=CO[C@@H](O[C@@H]3O[C@H](COC(=O)/C=C/c4ccc(O)c(O)c4)[C@@H](O)[C@H](O)[C@H]3O)[C@@H]21`, the Potency entry in experiment [1] and in experiment [2] was “inactive” throughout.
With `C=C1C2(C)CC3C4(C)OC(C5OC56C4=CC(=O)OC6(C)C)C3(C)C13C(=O)OC(C)C3(O)C2=O` (stereo unspecified), the Potency entry in experiment [1] and in experiment [2] was “inactive” in each case.
As for `CC(=O)N1CCN(C(=O)Cc2ccc(Nc3ncc(F)c(Nc4ccc(C(=O)Nc5ccccc5Cl)cc4)n3)cc2)CC1`, the Potency in experiment [1] and in experiment [2] was 517 nM (active) throughout.
In the case of `Nc1nc(Cl)nc2c1ncn2C1OC(CO)C(O)C1F` (stereo unspecified), the Potency is 116 nM (active) in experiment [1] and 130 nM (active) in experiment [2].
Taken in the same sequence, the figures for `OCC(CO[C@@H]1O[C@H](CO)[C@@H](O)[C@H](O)[C@H]1O)c1ccc2c(c1)OCO2` (stereo partly specified) were “inactive” and “inactive”.
Regarding `C=C1C(=O)O[C@@H]2/C=C(\CO)CC/C=C(\CO)[C@H](OC(C)=O)C(OC(=O)C(C)CC)C12` (stereo partly specified), the Potency in experiment [1] was 5020 nM (active); in experiment [2] it was 2240 nM (active).
On to `COc1cc(C)c(C(=O)O[C@H]2[C@@H](O)[C@H](n3ccc(=O)[nH]c3=O)O[C@@H]2CO)c(OC)c1`, for which the Potency result in experiment [1] and in experiment [2] was “inactive” each time.
On to `COc1cc(C)c(C(=O)O[C@@H]2[C@H](O)[C@@H](CO)O[C@H]2n2ccc(=O)[nH]c2=O)c(OC)c1`, for which the Potency entry in experiment [1] and in experiment [2] was “inactive” each time.
As for `CC(C)C1C(OC(=O)/C=C/c2ccccc2)CC2(C)OC2CCC2(C)OC2C1O` (stereo unspecified), the Potency entry in experiment [1] and in experiment [2] was “inactive” throughout.
Regarding `CC(=O)c1c(C)cccc1O[C@@H]1O[C@H](CO)[C@@H](O)[C@H](O)[C@H]1O`, the Potency entry in experiment [1] and in experiment [2] was “inactive” throughout.
Turning to `CC(/C=C/C1(O)C(C)(C)CC(O)CC1(C)O)OC1OC(CO)C(O)C(O)C1O` (stereo unspecified), the Potency result in experiment [1] and in experiment [2] was “inactive” throughout.
In the case of `C=C(C)[C@H]1C[C@@H](O)C(=C)CC[C@@H](O)C(=C)[C@@H](O)C1`, the Potency result in experiment [1] and in experiment [2] was “inactive” each time.
Regarding `COc1cc(O)c2c(c1)C1=CC(O)C(O)CC1(C)OC2=O` (stereo unspecified), the Potency entry in experiment [1] and in experiment [2] was “inactive” in each case.
As to `CC(=O)N1CCc2ccc(O)c(OC3OC(COC4OCC(O)(CO)C4O)C(O)C(O)C3O)c2C1Cc1ccc(O)cc1` (stereo unspecified), the Potency result in experiment [1] and in experiment [2] was “inactive” each time.
Consider `CC(=O)OC1C(=O)C2(C)C(O)CC3OCC3(OC(C)=O)C2C(OC(=O)c2ccccc2)C2(O)CC(OC(=O)C(O)C(NC(=O)c3ccccc3)c3ccccc3)C(C)=C1C2(C)C` (stereo unspecified), for which the Potency was 5.8 nM (active) in experiment [1] and 7.3 nM (active) in experiment [2].
Take `O=C(O)CCc1c(C(=O)O)[nH]c2cc(Cl)cc(Cl)c12`: the Potency entry in experiment [1] and in experiment [2] was “inactive” in each case.
As for `CC[C@@H]1C(=O)O[C@]23C=C[C@@H]4C(C(=O)OC)=CO[C@H](O[C@@H]12)[C@@H]43`, the Potency was 3660 nM (active) in experiment [1] and 5170 nM (active) in experiment [2].
In the case of `CSCC1OC(n2cnc3c(=O)[nH]cnc32)C(O)C1O` (stereo unspecified), the Potency result in experiment [1] and in experiment [2] was “inactive” each time.
As for `COc1cc(/C=C/C(=O)OC[C@H]2O[C@@](CO)(O[C@H]3O[C@H](CO)[C@@H](O)[C@H](O)[C@H]3O)[C@@H](OC(=O)/C=C/c3ccc(O)c(OC)c3)[C@@H]2O)ccc1O`, the Potency result in experiment [1] and in experiment [2] was “inactive” each time.
With `CC1CCC23COC(=O)C2=CC(O)CC3C1(C)CCC1=CC(=O)OC1O` (stereo unspecified), the Potency entry in experiment [1] and in experiment [2] was “inactive” each time.
Turning to `CC(C(=O)O)C1CCC2(C)C3C(=O)C=C4C(CCC(=O)C4(C)C)C3(C)CCC12C` (stereo unspecified), the Potency entry in experiment [1] and in experiment [2] was “inactive” each time.
Regarding `CC1(C)CC[C@]23CO[C@@]4(CCC5[C@@]6(C)CC[C@H](O[C@@H]7OC[C@H](O[C@@H]8O[C@H](CO)[C@@H](O)[C@H](O)[C@H]8O[C@@H]8OC[C@@H](O)[C@H](O)[C@H]8O)[C@H](O)[C@H]7O[C@@H]7O[C@H](CO)[C@@H](O)[C@H](O)[C@H]7O)[C@@](C)(CO)C6CC[C@@]5(C)[C@]4(C)C[C@H]2O)[C@@H]3C1` (stereo partly specified), the Potency in experiment [1] was 2190 nM (active); in experiment [2] it was 3900 nM (active).
